Experimental findings from PubChem BioAssay (EPA / NIEHS) are described below.

In assay [1] the target is human Beta-secretase (BACE), BACE1 (gene 23621) (UniProt P56817). As to the kind of experiment: NVS_ENZ_hBACE: NovaScreen (NVS) Enzymatic Assay for human Beta-secretase (BACE) (AID 2283140).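 Also: hits are inhibitors that reduce fluorescent substrate signal versus DMSO.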 The essentials: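 Enzyme activity of SF9-produced BACE1 is measured cell-free by fluorescence, 1 hour post dosing, normalised to DMSO. Screening used 25 uM in duplicate, with concentration-response follow-up for actives.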

Assay [2] addresses human AKT serine/threonine Kinase 2 (AKT2), AKT2 (gene 208) (UniProt P31751). Description: NVS_ENZ_hAKT2: NovaScreen (NVS) Enzymatic Assay for human AKT serine/threonine Kinase 2 (AKT2) (AID 2283141). The essentials:
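Cell-free fluorescence/electrophoretic mobility shift readout of recombinant human AKT2 activity, 1 h after chemical dosing. Duplicate primary screen at 25 uM, then singleton concentration-response up to 50 uM; loss of signal versus DMSO baseline.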

In assay [3] the target is human Caspase 4 (CASP4), CASP4 (gene 837) (UniProt P49662). Description: NVS_ENZ_hCASP4: NovaScreen (NVS) Enzymatic Assay for human Caspase 4 (CASP4) (AID 2283143). The essentials:
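Compounds were first tested in duplicate at 25 uM, and hits were titrated singly to a 50 uM maximum. Recombinant protease from E. coli was read by fluorescence 2 h post-dose, and activity loss was fitted against the DMSO baseline.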

The target of assay [4] is human Dual Specificity Protein Phosphatase 3 (DUSP3), DUSP3 (gene 1845) (UniProt P51452). Description: NVS_ENZ_hDUSP3: NovaScreen (NVS) Enzymatic Assay for human Dual Specificity Protein Phosphatase 3 (DUSP3) (AID 2283152).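 Also: phosphatase activity of recombinant human DUSP3 on a fluorogenic substrate without cells.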 The method, boiled down:
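Cell-free fluorescence-intensity enzyme activity assay with recombinant protein and substrate; loss of signal fitted relative to DMSO baseline. Primary screen in duplicate at 25 uM, actives then run in concentration series; measured 0 h after dosing.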

Assay [5] concerns the target human Elastase, ELANE (gene 1991) (UniProt P08246). As to the kind of experiment: NVS_ENZ_hElastase: NovaScreen (NVS) Enzymatic Assay for human Elastase (AID 2283153). The essentials:
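Concentration-response to 50 uM max, run singly for chemicals passing a threshold (e.g., 30% inhibition) in a duplicate 25 uM single-point screen. Neutrophil-derived human elastase, absorbance read-out of enzyme activity at 1.5 h; DMSO baseline.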

The target in assay [6] is human Aurora Kinase A - serine/threonine-protein Kinase 6 (AurA), AURKA (gene 6790) (UniProt O14965). Description: NVS_ENZ_hAurA: NovaScreen (NVS) Enzymatic Assay for human Aurora Kinase A - serine/threonine-protein Kinase 6 (AurA) (AID 2283142). The method, boiled down:
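Recombinant human AurA activity read by fluorescence after mobility-shift separation of product from substrate; 1 hour incubation. Chemicals first run in duplicate at 25 uM, then concentration series to 50 uM if over threshold; fitted relative to DMSO.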

Another assay has as its target CDK2 (gene 1017) (UniProt P24941). As to the kind of experiment: NVS_ENZ_hCDK2: NovaScreen (NVS) Enzymatic Assay for human Cyclin-Cependent Kinase 2 (CDK2) (AID 2283144). The essentials:
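Compounds screened in duplicate at 25 uM, then in singleton concentration-response to a maximum of 50 uM, against recombinant CDK2; kinase activity read 1 hr after dosing by fluorescence with mobility-shift separation of substrate and product.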

The target of assay [7] is human Colony Stimulating Factor 1 Receptor (CSF1R), CSF1R (gene 1436) (UniProt P07333). Description: NVS_ENZ_hCSF1R: NovaScreen (NVS) Enzymatic Assay for human Colony Stimulating Factor 1 Receptor (CSF1R) (AID 2283150). The essentials: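 Compounds screened in duplicate at 25 uM, then concentration-response (top 50 uM) for those passing threshold such as 30% inhibition; recombinant CSF1R activity measured 1 h post-dosing via fluorescent substrate/product mobility-shift separation, loss of signal versus DMSO.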

In assay [8] the target is human Ephrin type-A Receptor 1 (EphA1), EPHA1 (gene 2041) (UniProt P21709). As to the kind of experiment: NVS_ENZ_hEphA1: NovaScreen (NVS) Enzymatic Assay for human Ephrin type-A Receptor 1 (EphA1) (AID 2283158).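 Also: activity is signal loss versus DMSO meaning EphA1 kinase inhibition.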 The method, boiled down: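 Cell-free kinase activity with recombinant protein, 1 hour after dosing; product separated by electrophoretic mobility shift, fluorescence read. Primary screen at 25 uM in duplicate; hits run as concentration-response up to 50 uM, relative to DMSO.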
human Ephrin type-A Receptor 1 (EphA1), EPHA1 (gene 2041), sequence (P21709 whole entry, looked up): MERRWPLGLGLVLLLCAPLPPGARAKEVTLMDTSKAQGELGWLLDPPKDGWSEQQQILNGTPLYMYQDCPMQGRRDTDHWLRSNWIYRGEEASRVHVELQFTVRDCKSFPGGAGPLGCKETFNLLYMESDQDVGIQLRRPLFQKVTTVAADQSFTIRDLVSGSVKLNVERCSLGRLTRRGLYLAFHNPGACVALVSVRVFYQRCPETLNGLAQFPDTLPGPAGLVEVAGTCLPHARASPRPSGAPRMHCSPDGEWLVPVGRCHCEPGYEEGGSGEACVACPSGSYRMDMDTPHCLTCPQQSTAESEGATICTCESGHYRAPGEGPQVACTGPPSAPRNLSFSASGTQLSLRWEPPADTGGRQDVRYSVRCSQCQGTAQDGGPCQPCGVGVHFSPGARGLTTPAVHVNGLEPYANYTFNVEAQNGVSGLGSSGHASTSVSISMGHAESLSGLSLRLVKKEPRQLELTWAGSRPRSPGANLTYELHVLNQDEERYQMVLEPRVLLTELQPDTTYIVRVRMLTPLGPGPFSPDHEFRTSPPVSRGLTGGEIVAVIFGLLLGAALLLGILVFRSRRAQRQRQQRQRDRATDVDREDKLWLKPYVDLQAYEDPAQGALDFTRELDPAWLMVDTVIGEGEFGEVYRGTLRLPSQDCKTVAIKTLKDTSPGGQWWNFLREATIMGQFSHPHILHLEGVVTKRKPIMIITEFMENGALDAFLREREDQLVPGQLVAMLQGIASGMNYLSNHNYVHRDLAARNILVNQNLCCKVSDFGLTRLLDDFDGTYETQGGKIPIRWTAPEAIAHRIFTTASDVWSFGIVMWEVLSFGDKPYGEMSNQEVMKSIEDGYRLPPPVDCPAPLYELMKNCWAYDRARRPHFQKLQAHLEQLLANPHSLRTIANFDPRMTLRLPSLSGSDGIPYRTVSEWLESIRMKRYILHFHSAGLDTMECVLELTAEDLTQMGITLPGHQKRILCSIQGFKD

Assay [9] concerns the target human AKT serine/threonine Kinase 1 (AKT1), AKT1 (gene 207) (UniProt P31749). Description: NVS_ENZ_hAKT1: NovaScreen (NVS) Enzymatic Assay for human AKT serine/threonine Kinase 1 (AKT1) (AID 2283138). The method, boiled down:
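A biochemical assay with recombinant enzyme and specific substrate, read by fluorescence intensity with mobility-shift separation 1 hour after dosing. Actives from 25 uM duplicate screening were titrated up to 50 uM against DMSO baseline.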

Assay [10] has as its target human Caspase 8 (CASP8), CASP8 (gene 841) (UniProt Q14790). Description: NVS_ENZ_hCASP8: NovaScreen (NVS) Enzymatic Assay for human Caspase 8 (CASP8) (AID 2283146). The essentials:
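The primary screen tested compounds in duplicate at a single 25 uM concentration, with actives followed up in concentration series. Activity of recombinant (E. coli) protease was measured by fluorescence 1 h post-dose, as signal loss against DMSO.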

In assay [11] the target is human Esterase Plasma (ES), BCHE (gene 590) (UniProt P06276). Description: NVS_ENZ_hES: NovaScreen (NVS) Enzymatic Assay for human Esterase Plasma (ES) (AID 2283157). The essentials: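 Human plasma-derived enzyme, cell-free, colorimetric readout at 0.25 h. Primary screen 25 uM in duplicate; hits (e.g. ≥30% inhibition) rerun singleton up to 50 uM. DMSO = negative control/baseline.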

Assay [12] deals with human Ephrin type-A Receptor 2 (EphA2), EPHA2 (gene 1969) (UniProt P29317). Description: NVS_ENZ_hEphA2: NovaScreen (NVS) Enzymatic Assay for human Ephrin type-A Receptor 2 (EphA2) (AID 2283155). The method, boiled down: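 Enzyme activity of recombinant EphA2 read by fluorescence after mobility-shift separation, 1 h after dosing. Chemicals first tested at 25 uM (duplicate); those passing threshold run as concentration series, top 50 uM, single replicate, relative to DMSO.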
human Ephrin type-A Receptor 2 (EphA2), EPHA2 (gene 1969), sequence (P29317 whole entry, looked up): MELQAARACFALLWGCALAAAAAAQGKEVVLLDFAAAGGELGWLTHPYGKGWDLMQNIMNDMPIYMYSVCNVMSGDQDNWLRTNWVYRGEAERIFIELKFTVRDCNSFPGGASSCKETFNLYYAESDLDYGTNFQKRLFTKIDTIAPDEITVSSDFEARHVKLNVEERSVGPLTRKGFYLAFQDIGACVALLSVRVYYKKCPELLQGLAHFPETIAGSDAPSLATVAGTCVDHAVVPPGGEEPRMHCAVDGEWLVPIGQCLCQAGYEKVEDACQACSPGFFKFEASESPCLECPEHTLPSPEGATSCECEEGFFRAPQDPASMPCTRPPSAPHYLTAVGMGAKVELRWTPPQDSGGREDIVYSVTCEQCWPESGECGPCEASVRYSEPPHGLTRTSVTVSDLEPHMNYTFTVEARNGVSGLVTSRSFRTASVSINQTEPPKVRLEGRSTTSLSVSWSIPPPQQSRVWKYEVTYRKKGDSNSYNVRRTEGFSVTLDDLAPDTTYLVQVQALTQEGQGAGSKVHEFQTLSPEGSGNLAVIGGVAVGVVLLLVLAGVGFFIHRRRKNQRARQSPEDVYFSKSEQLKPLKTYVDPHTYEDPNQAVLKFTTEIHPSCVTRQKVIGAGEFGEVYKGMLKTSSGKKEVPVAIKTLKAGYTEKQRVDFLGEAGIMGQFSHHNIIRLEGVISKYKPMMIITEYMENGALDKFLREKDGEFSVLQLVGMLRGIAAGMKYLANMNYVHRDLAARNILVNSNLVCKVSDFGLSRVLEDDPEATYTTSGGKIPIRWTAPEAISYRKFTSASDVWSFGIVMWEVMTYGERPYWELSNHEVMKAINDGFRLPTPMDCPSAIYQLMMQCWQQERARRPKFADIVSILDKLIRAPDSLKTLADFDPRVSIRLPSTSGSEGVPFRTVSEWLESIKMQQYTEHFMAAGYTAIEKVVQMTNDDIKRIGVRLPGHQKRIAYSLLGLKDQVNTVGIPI

The target of assay [13] is human FYN Proto-Oncogene, Src family Tyrosine Kinase (Fyn), FYN (gene 2534) (UniProt P06241). Description: NVS_ENZ_hFyn: NovaScreen (NVS) Enzymatic Assay for human FYN Proto-Oncogene, Src family Tyrosine Kinase (Fyn) (AID 2283161). The method, boiled down: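 Cell-free kinase activity read by fluorescence after mobility-shift separation of substrate and product, 1 h post-dose. Initial single concentration 25 uM in duplicate, then concentration-response follow-up; DMSO baseline.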
human FYN Proto-Oncogene, Src family Tyrosine Kinase (Fyn), FYN (gene 2534), sequence (P06241 whole entry, looked up): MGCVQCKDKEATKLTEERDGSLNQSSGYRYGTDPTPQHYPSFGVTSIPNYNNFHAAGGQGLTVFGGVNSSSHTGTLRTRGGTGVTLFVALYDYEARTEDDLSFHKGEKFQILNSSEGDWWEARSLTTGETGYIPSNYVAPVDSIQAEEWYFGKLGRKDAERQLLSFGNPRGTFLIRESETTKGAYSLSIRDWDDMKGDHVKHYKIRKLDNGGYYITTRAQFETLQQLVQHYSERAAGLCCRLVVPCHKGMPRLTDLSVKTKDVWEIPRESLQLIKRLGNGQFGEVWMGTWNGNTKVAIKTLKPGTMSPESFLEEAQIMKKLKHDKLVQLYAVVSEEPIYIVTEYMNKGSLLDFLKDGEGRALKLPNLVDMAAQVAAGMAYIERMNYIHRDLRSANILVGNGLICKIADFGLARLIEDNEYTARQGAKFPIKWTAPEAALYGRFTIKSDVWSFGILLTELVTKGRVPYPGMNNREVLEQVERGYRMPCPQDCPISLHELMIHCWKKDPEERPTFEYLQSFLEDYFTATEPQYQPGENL

Assay [14] addresses human Epidermal Growth Factor Receptor (EGFR), EGFR (gene 1956) (UniProt P00533). As to the kind of experiment: NVS_ENZ_hEGFR: NovaScreen (NVS) Enzymatic Assay for human Epidermal Growth Factor Receptor (EGFR) (AID 2283151). The method, boiled down: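 Cell-free kinase assay, fluorescence plus electrophoretic mobility shift separating substrate and product, read 1 hour after dosing; loss of signal vs DMSO. Duplicate screen at 25 uM, then concentration-response to 50 uM.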

Assay [15] deals with human Fibroblast Growth Factor Receptor 1 (FGFR1), FGFR1 (gene 2260) (UniProt P11362). As to the kind of experiment: NVS_ENZ_hFGFR1: NovaScreen (NVS) Enzymatic Assay for human Fibroblast Growth Factor Receptor 1 (FGFR1) (AID 2283159). The essentials: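 Cell-free recombinant kinase with fluorescent substrate, product separated by electrophoretic mobility shift; read 1 hour after dosing, loss of signal relative to DMSO. Initial screen in duplicate at 25 uM, actives followed in concentration series.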

The target of assay [16] is Histone deacetylase 3 (Homo sapiens) (UniProt O15379). As to the kind of experiment: NVS_ENZ_hHDAC3: NovaScreen (NVS) Enzymatic Assay for human Histone Deacetylase 3 (HDAC3) (AID 2283163). The method, boiled down: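 Cell-free enzyme format: loss of fluorescent product after mobility-shift separation, 1 h incubation, recombinant human HDAC3. Single 25 uM duplicate screen first, then concentration series to a 50 uM top for hits; DMSO as baseline.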

The target in assay [17] is human Casein Kinase 1-delta (CK1D), CSNK1D (gene 1453) (UniProt P48730). Description: NVS_ENZ_hCK1D: NovaScreen (NVS) Enzymatic Assay for human Casein Kinase 1-delta (CK1D) (AID 2283148). The essentials:
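Recombinant human CK1-delta, cell-free; fluorescent substrate with electrophoretic mobility-shift separation of product, read 1 h after dosing. Single 25 uM duplicate screen, then concentration-response up to 50 uM; loss of signal vs DMSO.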

Assay [18] deals with Protein deacetylase HDAC6 (Homo sapiens) (UniProt Q9UBN7). Description: NVS_ENZ_hHDAC6: NovaScreen (NVS) Enzymatic Assay for human Histone Deacetylase 6 (HDAC6) (AID 2283164). The essentials: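 Concentration-response runs up to 50 uM followed a duplicate 25 uM single-point screen. Deacetylase activity of recombinant human HDAC6 read by fluorescence after 1 h, with mobility-shift separation of substrate and product; DMSO as baseline.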

Records with an inconclusive call do not appear. Calls of active or inactive are those of the source. The calls were made as follows: active = hit-call score of the fitted dose curve at least 0.9, where 1 is the maximum; inconclusive = response in the unintended direction; inactive = score below 0.9.

human Aurora Kinase A - serine/threonine-protein Kinase 6 (AurA), AURKA (gene 6790), sequence (O14965 whole entry, looked up): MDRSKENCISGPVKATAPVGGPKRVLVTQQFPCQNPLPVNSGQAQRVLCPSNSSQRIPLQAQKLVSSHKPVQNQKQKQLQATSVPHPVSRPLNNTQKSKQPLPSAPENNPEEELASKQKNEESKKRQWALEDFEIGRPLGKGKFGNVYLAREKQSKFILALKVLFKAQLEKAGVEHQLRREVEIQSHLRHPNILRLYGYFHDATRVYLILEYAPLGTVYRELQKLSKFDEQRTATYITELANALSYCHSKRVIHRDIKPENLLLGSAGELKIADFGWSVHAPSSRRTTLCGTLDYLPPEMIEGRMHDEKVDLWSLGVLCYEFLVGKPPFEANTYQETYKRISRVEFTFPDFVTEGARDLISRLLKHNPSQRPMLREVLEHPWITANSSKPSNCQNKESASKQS
human Dual Specificity Protein Phosphatase 3 (DUSP3), DUSP3 (gene 1845), sequence (P51452 whole entry, looked up): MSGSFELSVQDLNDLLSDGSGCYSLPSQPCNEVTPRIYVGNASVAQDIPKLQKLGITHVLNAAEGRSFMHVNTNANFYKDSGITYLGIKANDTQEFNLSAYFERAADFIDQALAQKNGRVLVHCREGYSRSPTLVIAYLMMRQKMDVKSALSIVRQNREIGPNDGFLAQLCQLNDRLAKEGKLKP
human Caspase 4 (CASP4), CASP4 (gene 837), sequence (P49662 whole entry, looked up): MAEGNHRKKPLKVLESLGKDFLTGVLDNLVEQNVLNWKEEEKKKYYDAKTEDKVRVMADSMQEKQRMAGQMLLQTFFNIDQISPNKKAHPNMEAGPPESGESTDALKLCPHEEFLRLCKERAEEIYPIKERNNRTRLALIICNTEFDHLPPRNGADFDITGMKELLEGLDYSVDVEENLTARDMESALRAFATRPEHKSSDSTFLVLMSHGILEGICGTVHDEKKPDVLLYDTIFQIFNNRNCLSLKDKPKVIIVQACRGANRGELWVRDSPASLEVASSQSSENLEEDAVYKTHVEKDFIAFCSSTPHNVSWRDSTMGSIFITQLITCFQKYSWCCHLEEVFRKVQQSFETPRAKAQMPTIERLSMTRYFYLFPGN
human Epidermal Growth Factor Receptor (EGFR), EGFR (gene 1956), sequence (P00533 whole entry, looked up): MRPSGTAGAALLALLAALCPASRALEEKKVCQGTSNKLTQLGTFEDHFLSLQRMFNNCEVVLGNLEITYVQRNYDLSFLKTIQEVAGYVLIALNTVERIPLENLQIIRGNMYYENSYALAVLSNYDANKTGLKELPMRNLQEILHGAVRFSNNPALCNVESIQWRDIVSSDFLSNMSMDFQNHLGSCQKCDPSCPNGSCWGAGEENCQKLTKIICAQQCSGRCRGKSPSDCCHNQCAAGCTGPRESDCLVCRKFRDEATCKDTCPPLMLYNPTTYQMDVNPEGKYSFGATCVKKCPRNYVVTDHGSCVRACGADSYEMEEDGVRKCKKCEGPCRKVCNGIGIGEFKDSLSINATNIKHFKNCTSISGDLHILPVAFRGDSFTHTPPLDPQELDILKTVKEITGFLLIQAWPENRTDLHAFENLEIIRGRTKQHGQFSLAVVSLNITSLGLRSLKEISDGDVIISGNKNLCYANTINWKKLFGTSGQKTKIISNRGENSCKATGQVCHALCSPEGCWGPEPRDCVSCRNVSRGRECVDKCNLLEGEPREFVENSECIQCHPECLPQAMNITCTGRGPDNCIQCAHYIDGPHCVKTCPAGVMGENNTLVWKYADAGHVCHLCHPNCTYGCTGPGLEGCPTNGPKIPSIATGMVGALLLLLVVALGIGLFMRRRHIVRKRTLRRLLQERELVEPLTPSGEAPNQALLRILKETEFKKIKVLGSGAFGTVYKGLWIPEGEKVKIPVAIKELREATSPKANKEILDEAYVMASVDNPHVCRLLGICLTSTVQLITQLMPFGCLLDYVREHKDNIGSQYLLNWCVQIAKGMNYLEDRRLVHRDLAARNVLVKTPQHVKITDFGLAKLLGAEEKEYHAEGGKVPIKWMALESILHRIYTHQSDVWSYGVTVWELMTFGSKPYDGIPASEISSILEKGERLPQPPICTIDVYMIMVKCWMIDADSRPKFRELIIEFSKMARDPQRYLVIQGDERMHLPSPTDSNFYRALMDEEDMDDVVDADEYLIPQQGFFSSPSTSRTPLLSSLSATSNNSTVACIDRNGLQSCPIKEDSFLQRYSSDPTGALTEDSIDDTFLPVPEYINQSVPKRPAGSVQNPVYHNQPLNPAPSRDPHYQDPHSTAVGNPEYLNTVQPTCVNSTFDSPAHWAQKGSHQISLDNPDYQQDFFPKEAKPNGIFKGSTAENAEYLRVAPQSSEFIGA
human Elastase, ELANE (gene 1991), sequence (P08246 whole entry, looked up): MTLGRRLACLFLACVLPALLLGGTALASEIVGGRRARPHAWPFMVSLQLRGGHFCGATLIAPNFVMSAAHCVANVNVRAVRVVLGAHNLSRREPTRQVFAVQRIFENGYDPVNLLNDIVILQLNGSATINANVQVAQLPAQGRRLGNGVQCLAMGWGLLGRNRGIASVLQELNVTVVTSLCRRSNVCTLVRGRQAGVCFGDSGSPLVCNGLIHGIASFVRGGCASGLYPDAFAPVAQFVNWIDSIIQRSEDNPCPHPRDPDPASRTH

Consider `Cc1ccc(N=C=O)cc1N=C=O`, for which the AC50 – broadly, the concentration giving half of the maximal activity seen – in [1] was 8.64 µM (active); in assay [3] it was 13.7 µM (active); in assay [4], 12.6 µM (active); in assay [5], 8.38 µM (active). Moreover, the call in assay [2] was inactive.
As for `COc1cc(C=O)cc2c1[C@H](COC(N)=O)[C@]1(OC(C)=O)ON2C[C@H]2[C@@H]1N2C(C)=O`, the call (in assay [6]; with CDK2 (gene 1017); in assay [7]; in assay [8]) was inactive. Further, the AC50 in assay [5] was 5.75 µM (active).
Take `Clc1ccc(Cl)c(Cl)c1`: the molecule was classed as inactive in assay [9] and in assay [10].
With `O=[N+]([O-])c1ccc(Oc2ccc(Cl)cc2Cl)cc1`, the result in assay [1] and in assay [5] was inactive.
In the case of `O=C(O)C1C2CCC(O2)C1C(=O)O` (centres undefined), in [2], the call was inactive.
On to `Cc1cccc(N)c1N`, for which, in assay [3], the molecule was classed as inactive. Besides, the AC50 in assay [4] was 25 µM (active); in [11] it was 23.1 µM (active).
For `CCCCCCCCCCCCCN1CC(C)OC(C)C1` (centres undefined), the outcome in [5], in assay [12], in assay [11] and in assay [13] was inactive.
Take `[Cl-].[Cl-].[Hg+2]`: in assay [11], the AC50 was 20.9 µM (active).
For the molecule `ClCCOCCCl`, the outcome in assay [6], in [14] and in assay [15] was inactive.
With `CNC(=O)Oc1cccc2c1OC(C)(C)C2`, in assay [11], the AC50 is 27.3 µM (active). Besides, in [13], the outcome was inactive.
On to `CCOc1cccc(C2(N3CCN(c4ccccc4)CC3)CCC(C)CC2)c1` (centres undefined), for which the outcome in [11] was inactive.
In the case of `Nc1ccc(N=Nc2ccccc2)cc1`, the call in [3] and in assay [10] was inactive.
Turning to `CCCCC(CC)COC(=O)c1ccc(C(=O)OCC(CC)CCCC)c(C(=O)OCC(CC)CCCC)c1` (centres undefined), the result in assay [14], in [8] and in assay [15] was inactive.
Regarding `C=CCc1ccc2c(c1)OCO2`, the outcome in [15] was inactive.
Regarding `Cn1cc(-c2ccccc2)c(=O)c(-c2cccc(C(F)(F)F)c2)c1`, the call in [16] was inactive.
Regarding `OCCCBr`, in assay [8], the outcome was inactive.
In the case of `CCOC(=O)[C@]1(c2ccccc2)Oc2ccccc2[C@@H]1N`, the AC50 in assay [11] is 16.7 µM (active).
`C1=Cc2cccc3cccc1c23`: the outcome in [4] and in assay [11] was inactive.
In the case of `CCN(CC)N=O`, the molecule was classed as inactive in assay [6], in assay [17], in [7], in assay [14], in assay [12] and in [15]. Besides, the molecule was called inactive in assay [13] and in [18].
For `COP(=S)(OC)SCN1C(=O)c2ccccc2C1=O`, the molecule was called inactive in assay [4].
For the molecule `O=C(Nc1ccccc1)c1ccccc1I`, in [11], the molecule was classed as inactive.
Take `O=C(Oc1ccc(Br)cc1)N1CCN2CCC1CC2`: the result in [15] was inactive.
Regarding `O=[N+]([O-])C(Br)(CO)CO`, the AC50 in assay [11] was 32.1 µM (active).
For `Oc1ccccc1Cl`, the call in assay [12] and in [15] was inactive.
`Nc1ccc([N+](=O)[O-])cc1`: the call in assay [6], in assay [10] and in assay [7] was inactive.
Take `O=C(N[C@H](c1ccccc1)[C@@H]1CN2CCC1CC2)c1c(Cl)ccc(C(F)(F)F)c1Cl`: the AC50 in assay [11] is 19.8 µM (active).
For the molecule `CC(C)(C)C(O)(CCc1ccc(Cl)cc1)Cn1cncn1` (centres undefined), the result in assay [6] and in [14] was inactive. Also, in assay [11], the AC50 is 22.7 µM (active).
`C[C@]12C=CC3=C4CCC(=O)C=C4CC[C@H]3[C@@H]1CC[C@@H]2O`: in assay [6], the AC50 was 35.3 µM (active). Also, the molecule was called inactive in assay [7].
For `COC(=O)c1ccccc1N`, in [10], the AC50 is 11.1 µM (active).
